Reference: paper PMC4552634, “A New Set of Chemical Starting Points with Plasmodium falciparum Transmission-Blocking Potential for Antimalarial Drug Discovery” (PLoS ONE, 2015)
The whole screen tested about 13,000 compounds, of which about 3,200 (25%) showed an effect of 50% or more. The list shows a part of the results.

Test system: P. falciparum stage V gametocytes
Design: BacTiter-Glo ATP luminescence viability of purified stage V gametocytes in 384-well plates, per cent inhibition versus DMSO
Details: 48 h, 5 µM; inhibitor

Structure (SMILES)	% Inhibition [%]
CCCNC(=O)C1CCN(C(c2ccccc2)c2ccc(Cl)c(Cl)c2)CC1 (stereo not drawn) [TCMDC-135517]	-34.35
Nc1ccc(-c2ccc3ccnc(N)c3c2)cc1 [TCMDC-136763]	-16.03
CC(C)c1ccc(CN2CCC(CNC(=O)c3cc(-c4cccc(Cl)c4)cs3)C2)cc1 (stereo not drawn) [TCMDC-134438]	95.05
COc1ccc(-c2cccc(NC(=O)c3cccc(C#N)c3)c2)cc1CN1CCNCC1 [TCMDC-132620]	19.71
CC(=O)Nc1nc(-c2ccccc2)[nH]c1C(N)=O [TCMDC-131311]	-1.405
CN(C)CCOc1ccc(-n2c(-c3nonc3N)nc3cncc(-c4ccc(F)cc4)c32)cc1 [TCMDC-134178]	-7.095
CS(=O)(=O)N1CC2(CCN(CCC(NC(=O)NCc3ccc(Cl)c(Cl)c3)c3ccc(Cl)c(Cl)c3)CC2)c2ccccc21 (stereo not drawn) [TCMDC-141769]	-4.824
COc1ccc(-c2ccc(NC(=O)c3ccc(C#N)cc3)cc2)cc1CN(C)CCN(C)C [TCMDC-132520]	27.11
Cc1nc(-c2ccc(-c3ccc(C(=O)Nc4ccc(-n5ccnc5)c(N5CCN(C)CC5)c4)cc3)c(C)c2)no1 [TCMDC-131988]	33.17
CC(C)NCc1ccc(-c2ccc(-c3nc4ccc(F)cc4[nH]3)cc2)cc1 [TCMDC-132740]	14.26
COc1ccc2c(=O)c3ccc(OC)cc3[nH]c2c1 [TCMDC-132054]	37.12
Cc1[nH]c2c(C)cc(NS(C)(=O)=O)cc2c1C1CCN(CC2CCN(C(=O)/C=C/c3ccc(Cl)c(Cl)c3)CC2)CC1 [TCMDC-140173]	-57.53
COc1cc(CCOc2c(C)nc(N)nc2N)cc(OC)c1OC [TCMDC-131360]	-25.98
O=C(Nc1cccc(-c2cccc(-c3nc4ccc(F)cc4[nH]3)c2)c1)Nc1ccc2c(c1)OCO2 [TCMDC-133165]	6.84
Cc1ccc(-n2nc3ccc(NC(=O)c4ccc([N+](=O)[O-])o4)cc3n2)cc1C [TCMDC-123655]	20.82
CCCOc1ccc(NC(=O)c2cccs2)cc1Cl [TCMDC-141129]	16.1
CN1Cc2ccc(NS(=O)(=O)c3ccc(-c4ccoc4)cc3)cc2C1 [TCMDC-141495]	67.76
CCSc1ccccc1COc1c(C)nc(N)nc1N [TCMDC-131359]	18.44
CN(C)CCCNCc1ccc(-c2ccc(CNCCc3ccccc3)cc2)cc1 [TCMDC-141456]	100.3
COc1cc(C=CC(=O)N2CCC(CCN3CCC(c4c[nH]c5ccccc45)CC3)CC2)cc(OC)c1 [TCMDC-139938]	103.2
O=C(/C=C/c1c(Cl)cccc1Cl)NC1CCC(CN2C3CCC2CC(c2c[nH]c4ccccc24)C3)CC1 (stereo not drawn) [TCMDC-140103]	74.61

Structure (SMILES)	% Inhibition [%]
CCCC(C)N(Cc1ccc(C(C)(C)C)cc1)C(=O)c1cccc(C#N)c1 (stereo not drawn) [TCMDC-139784]	-24.96
Cc1cc(C)c(C)c(S(=O)(=O)N2CCCCC(c3ccc(F)c(F)c3)=N2)c1C [TCMDC-135419]	-64.55
COc1ccc(NC(=O)N2CCc3ccc(OCCN(C(C)C)C(C)C)cc32)cc1C(F)(F)F [TCMDC-140253]	-24.24
O=C(N[C@H]1CCN(CCc2ccc(O[C@H]3CCNC3)c(Cl)c2)C1)c1ccc(Cl)c(Cl)c1 [TCMDC-141068]	47.4
O=C(O)c1ccc(NC(=O)C2CC(=O)N(Cc3ccc(Cl)cc3)C(=Nc3ccc(Cl)cc3)S2)cc1 (stereo not drawn) [TCMDC-124036]	-57.25
CC(C)NCc1ccc(-c2ccc(NC(=O)c3ccc(Cl)cc3)cc2)cc1 [TCMDC-132586]	47.91
Clc1ccccc1OCc1ccccn1 [TCMDC-125865]	-0.5645
CN1CCC(N2CCN(Cc3cccc(-c4ccc(-c5nc6ccc(C(F)(F)F)cc6[nH]5)cc4)c3)CC2)CC1 [TCMDC-133842]	104
CC1(C)C2C=C(CN3CCC(NC(=O)Nc4ccc(Cl)c(Cl)c4)CC3)C1CC2 (stereo not drawn) [TCMDC-135871]	38.53
CC(C)NCc1ccc(-c2ccc(-c3nc4ccc(C(F)(F)F)cc4[nH]3)cc2)cc1 [TCMDC-132741]	-41.38
O=C(CN1CCC2(CCC1=O)CC(=O)c1ccccc1O2)NCCN1CCOCC1 (stereo not drawn) [TCMDC-133148]	11.41
COc1ccc2nccc([C@@H](O)CN3CCC(NCc4nc5c(C#N)cccc5[nH]4)CC3)c2c1 [TCMDC-141116]	-34.83
COc1ccc(NC(=O)CCNc2cc(C)nc(NCCc3ccccc3)n2)cc1 [TCMDC-134770]	41.15
Cc1nc(Cl)c2c(-c3ccccc3)csc2n1 [TCMDC-125437]	-3.595
COc1ccc(Cc2cnc(N)nc2N)cc1OCCCOc1ccccc1 [TCMDC-137364]	-5.696
Nc1nccc2ccc(-c3cccnc3)cc12 [TCMDC-136599]	30.25
O=C(NC1CCCCN(Cc2ccccc2O)C1)c1cccc(Cl)c1 (stereo not drawn) [TCMDC-141745]	70.72
COc1cccc(C(=O)C2CC2CN2CC=C(c3c[nH]c4ccc(OC)nc34)CC2)c1 (stereo not drawn) [TCMDC-136875]	11.19
O=C(CCCCCCc1ccccc1)Nc1ccc2nc3c(c(NCc4ccccc4)c2c1)CCCC3 [TCMDC-139063]	91.52
COc1ccc(-c2ccc(NC(=O)c3cccc(Cl)c3)cc2)cc1CN1CCC(O)CC1 [TCMDC-133334]	46.17
N#Cc1ccc(NC(=NC2CCCc3ccccc32)Nc2ccc(-c3ccccc3)cc2)c(O)c1 (stereo not drawn) [TCMDC-140207]	-97.78
